Screening results (PubChem BioAssay)
Only some compounds are listed: those with a hit (about 6.7% of all), similar ones and a draw of the others.
KB-3-1 cytotox: KB-3-1 parental cell cytotoxicity. KB-3-1 viability, CellTiter-Glo ATP luminescence, 72 h. Potency, µM (highest dose often 46.1 µM), most hits filed as cytotoxic. hit rate 1.4% among 400,000. AID 1347075; note: % is set by controls: 0 for no effect and ±100 for the full control effect; nearly all actives have a fitted effect of over 60% in size
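Luminescent ATP read-out (CellTiter-Glo) measures survival of drug-naive KB-3-1 cells after 72 h compound exposure at 37 °C. Titration series was screened from lowest to highest concentration, with DMSO vehicle plates as background controls.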
SW480 rereplic: induces DNA re-replication in SW480 colon adenocarcinoma cells. Potency, µM (series often up to 46.1 µM), inactives show at the highest dose re-replication activation, actives largely listed as activators. AID 624297. SW480 DNA re-replication, Hoechst DNA content imaging, 48 h. hit rate 1.8% among 340,000; note: % of control where 0% means no effect; nearly all actives have a fitted effect of over 55% in size
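Image-based DNA-content assay: after two days of treatment, nuclei were labelled with the DNA dye Hoechst and imaged, and hits were compounds raising the count of nuclei showing high fluorescence intensity.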
MCF10A rereplic: DNA re-replication induction in MCF 10a cells | hit rate 2.9% among 350,000 | Potency, µM (highest dose often 46.1 µM), without a hit: top-dose activity, positive = re-replication, most hits filed as activators | MCF 10A DNA re-replication, Hoechst nuclear intensity, 48 h | AID 624296; note: % of control where 0% means no effect; nearly all actives have a fitted effect of over 50% in size
KB-V1 cytotox: KB-V1 MDR subline cytotoxicity; KB-V1 MDR cells viability, CellTiter-Glo, 72 h; Potency, µM (top dose mostly 46.1 µM), hits mostly cytotoxic; hit rate 3.4% among 400,000; note: % is set by controls: 0 for no effect and ±100 for the full control effect; nearly all actives have a fitted effect of over 60% in size
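Following 72 h at 37 degrees C with compound, KB-V1 cell viability was read by CellTiter-Glo luminescence, medium being phenol-red-free DMEM plus 10% FBS; concentration-response parameters came from normalized, curve-fitted qHTS data.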
PINK1 modulator: changes PINK1 expression; PINK1 immunofluorescence, high-content cytometry, 24 h; Potency, µM (top dose mostly 76.6 µM), for the others: at the top dose activation (PINK1 increase), most hits filed as activators; hit rate 0.2% among 410,000; AID 624263; active = well fitted activation curve with a large enough effect; inconclusive = small, poorly fitted or top-dose-only effect; cell line not stated here; note: % of control where 0% means no effect; nearly all actives have a fitted effect of over 65% in size
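PINK1 protein, normally rapidly degraded, was detected by immunofluorescence after 24 hour compound treatment of a stable cell line. Titration data (5 concentrations) came from laser-scanning cytometry, with CCCP-treated wells as controls.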
Starred values were filed as active, the others as inactive; i = inactive; ? = inconclusive; / = no result shown; ! = not active in a repeat; [ ] = another dose, or the depositor's remark. Unless noted, calls come from the whole dose curve; as a rule, active = well fitted curve in the direction sought with a large enough effect; inconclusive = small, poorly fitted or top-dose-only effect, or another doubt; inactive = no such curve, though single readings can be large; an effect the other way counts as inactive or inconclusive. Potency is the fitted concentration of half-maximal effect.

SMILES | KB-3-1 cytotox | SW480 rereplic | MCF10A rereplic | KB-V1 cytotox | PINK1 modulator
COc1ccc(-c2sc3cc(OC)ccc3c2-c2ccc(OCCN3CCOCC3)cc2)cc1 | i | ? | 3.66µM* | i | 0.2%
O=C(c1ccc(CNS(=O)(=O)c2ccccc2)cc1)N1CCN(Cc2ccccc2)CC1 | 18.4µM* | 20.9% | 27.7% | 4.61µM* | -0.4%[38.3 µM]
N#Cc1ccccc1Sc1ccccc1C(=O)Nc1ccc(Br)cc1 | i | 6.8% | 9.1% | 18.4µM* | -1.1%
CCOc1ccc(/C=C/c2nc(C#N)c(NC(C)CC)o2)cc1 (configuration not stated) | / | / | / | / | 9.5%
CC(=O)c1ccc(NC(=O)CSc2nnc(C3CC3)n2C2CC2)cc1 | i | -2.7% | 2.1% | i | 2.0%
Cc1onc(-c2c(Cl)cccc2Cl)c1C(=O)N1CCc2ccccc2C1 | i | -93.6% | 10.5% | 20.6µM* | -0.7%
Cc1cc(C(=O)Nc2cccc(F)c2)c2c(C)nn(-c3cccc(Cl)c3C)c2n1 | ? | / | / | i | 3.5%
COC(=O)C1(c2ccccc2)NC(c2cccs2)C2C(=O)N(c3ccccc3)C(=O)C21 (configuration not stated) | ? | 50.5% | 18.5% | 23.1µM* | 1.6%
O=C(c1ccccc1)c1cc(F)c(N2CCOCC2)cc1Cl | i | 7.3% | -1.4% | ? | 1.2%
Nc1cc2c(cc1Cl)-c1ccc([N+](=O)[O-])cc1C2=NO | i | 10.4% | 16.7% | i | -1.1%
COc1ccc(-c2cc(-c3cccs3)nc(OC)c2C#N)cc1OC | ? | ? | 6.51µM* | 4.61µM* | 5.5%
C=CCOC(=O)Nc1nc(CCNC(=O)OCc2ccccc2)c(C(=O)O)s1 | i | / | / | i | /
COc1cc(C(=O)Nc2ccc3c(c2)ncn3C)cc(OC)c1OC | ? | ? | 3.66µM* | ? | 9.0%
C=CCn1c(CCNC(=O)c2cccs2)nnc1SCC(=O)c1ccc(Cl)cc1 | i | ? | 25.9µM* | i | 1.7%[38.3 µM]
CCN(C(=O)CSc1nc2ccccc2n1CC(=O)Nc1cccc(C#N)c1)c1ccccc1 | i | / | / | i | 3.5%
COc1ccccc1NC(=O)C(=O)NCC(c1ccco1)N1CCc2ccccc21 (configuration not stated) | i | ? | 13.8% | i | 0.9%
COc1ccc(/C=N\NC(=O)c2ccc(-c3ccccc3)cc2)c(OC)c1OC | i | 15.4% | -3.1% | i | 4.2%
Cc1ccc(-n2nnnc2SCc2nnc(-c3ccccc3Br)o2)c(C)c1 | i | 1.7% | -1.6% | 10.3µM* | 1.0%[38.3 µM]
C[C@@H]1CN(Cc2ccc3c(c2)CN(C(=O)c2ccc(Oc4ccccc4)o2)CCO3)C[C@H](C)O1 | / | / | / | / | 2.1%
COc1ccc(-c2cc(=O)c3c(O)cc(O[C@H]4OC(COC5OC(C)C(O)C(O)[C@H]5O)C(O)C(O)C4O)cc3o2)cc1O (some centres not stated) | / | 0.8% | -1.5% | / | /
CSc1ccc(C(=O)C2CCCN(S(=O)(=O)N(C)C)C2)cc1 (configuration not stated) | ? | -1.9% | -1.8% | 20.6µM* | -1.3%
O=C1C=CC(=O)N1CCCCCCN1C(=O)C=CC1=O | ? | 11.6µM* | 3.66µM* | 18.4µM* | -1.2%
CSc1ccccc1NC(=O)Cn1c(-c2cscn2)nc2ccccc21 | i | -9.2% | 20.8% | 16.4µM* | -0.2%[38.3 µM]
Cc1ccccc1CNC(=O)c1nn(-c2ccccc2F)nc1CO | / | / | / | / | -0.6%
CCOC(=O)/C=c1\s/c(=C\c2ccccc2C)c(=O)n1CC(=O)NCc1ccc2c(c1)OCO2 | i | ? | ? | 3.26µM* | ?
SMILES | KB-3-1 cytotox | SW480 rereplic | MCF10A rereplic | KB-V1 cytotox | PINK1 modulator
CCOc1ccccc1NC(=O)c1c(C)cc(C)nc1SCC(=O)c1cccc(OC)c1 | i | / | / | ? | 0.0%
COc1ccc(/C=C/c2onc(C)c2S(=O)(=O)N2CCC(C(=O)N3CCC(C)CC3)CC2)cc1 | 20.6µM*! | 15.8% | ? | i | 1.5%
O=C(CSc1nnc(NC2CCCCC2)s1)Nc1ccc(N2CCOCC2)cc1 | i | -2.6% | 16.5% | 5.8µM* | -3.4%[38.3 µM]
Cc1ccc(N2C(=O)CC(c3ccccc3F)C3=C2COC3=O)cc1Cl (configuration not stated) | i | / | / | i | 0.3%
COc1ccc(C2=Nc3ccccc3N(C(=O)c3cnccn3)C2C(=O)NC2CCCC2)cc1 (configuration not stated) | i | / | / | i | /
COc1ccc(N(CC(=O)NCCSC2CCCCC2)S(=O)(=O)c2ccccc2)cc1OC | / | 10.1% | 13.0% | / | -0.7%
CC(C)(CNC(=S)NCCc1ccccc1)CNC(=S)NCCc1ccccc1 | ? | ? | 23.1µM* | i | ?
COc1ccc(C(=O)Nc2ccc(Oc3ncnc4sc(-c5ccccc5)cc34)cc2)cc1OC | i | / | 3.26µM* | i | 12.4%
Cc1cc(=O)[nH]c(SCC(=O)Nc2ccc(Br)cc2)c1C#N | ? | 2.0% | ? | ? | 15.8µM*
COc1ccc(S(=O)(=O)Nc2ccccc2-c2nnn(CC(=O)Nc3ccccc3OC)n2)cc1 | i | ? | ? | i | 3.8%
CCCc1cc(=O)oc2c(C)c(OS(C)(=O)=O)ccc12 | i | -6.2%[9.22 µM] | 3.6% | ? | -1.4%
CCCNC(=O)c1cc(C2CCCN(S(=O)(=O)c3cccs3)C2)on1 (configuration not stated) | i | / | / | i | 1.4%
CSc1nc(Nc2ccc(Cl)cc2)c(C#N)c(=O)[nH]1 | 5.17µM* | -1.7% | 15.1% | 5.17µM* | -0.9%
Cc1ccc(Cl)cc1N1CCN(S(=O)(=O)c2c(C)[nH]c(C)c2C(=O)N2CCCCC2)CC1 | i | -48.4% | ? | i | 1.0%
Cc1nc2ccccn2c1C(=O)N/N=C/c1cc(C)n(-c2ccc(Br)cc2)c1C | 20.6µM* | 15.1% | ? | ? | -8.9%[38.3 µM]
CCOc1ccc(/C=C/C2=NNC(=O)CC2)cc1 | i | 15.0% | 0.6% | 1.84µM* | 0.3%
O=C1N=C(N2CCC(Cc3ccccc3)CC2)S/C1=C/c1cn[nH]c1-c1ccccc1 | i | -0.2% | ? | 23.1µM* | -4.3%[38.3 µM]
Nc1nc(=O)n(C2CCCCO2)cc1Br (configuration not stated) | i | -5.8% | -9.1% | i | 0.8%
C=C(C)c1cccc(C(C)(C)NC(=O)Nc2cc(C)ccc2OC)c1 | i | 5.7% | 12.3% | 8.2µM* | -2.7%
COc1ccccc1C(CNC(=O)c1cccc(NS(=O)(=O)c2ccc(C)c(F)c2)c1)N1CCCC1 (configuration not stated) | i | -6.8% | 2.6% | i | 0.5%
CCOc1ccccc1NC(=O)C1CCCN(S(=O)(=O)c2ccc3c(c2)C(C)(C)C(=O)N3C)C1 (configuration not stated) | ? | -8.3% | 3.4% | i | -1.2%
O=C1CCC(C(=O)N2CCOCC2)CN1Cc1ccc(Cl)cc1 (configuration not stated) | i | 0.1% | -3.0% | ? | 3.5%
